# In ChEMBL document CHEMBL1201862, “PubChem BioAssay data set” (2004):
# Values joined by “and” are separate entries in the source; they are usually repeats but may differ in a detail not shown here. Identical values can stand only once. In all, about 1,500 compounds went through this assay and about 140 (9.3%) were called active. The rule behind the calls is not given here. The entries come from a sample that favours actives as a whole.
# Assay: false positives in methylated H4 peptide AlphaScreen detection – biochemical, cherry-picked samples, artefact control for NSD2 inhibitor project, dose response (AID 1053174);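 note: actives lower the AlphaScreen signal from the preloaded product and count as artifacts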
row,SMILES,AbsAC35
1,O=C(O)CCCNc1cc(N2CCN(C(=O)c3ccco3)CC2)c2noc3c2c1C(=O)c1ccccc1-3,11.2 µM (active)
2,Cc1cc(C=O)c(C)n1-c1ccc(N2CCCCC2)c([N+](=O)[O-])c1,17.3 µM (active)
3,O=C(Oc1ccccc1)c1cc(O)c(O)c(O)c1,17.2 µM (active)
4,CC(C)c1ccc(S(=O)(=O)/N=C2\C=C(NS(=O)(=O)c3ccccc3)C(=O)c3ccccc32)cc1,11.3 µM (active)
5,COc1cccc2c(SCC(=O)N/N=C/c3ccc(O)c(O)c3)cc(C)nc12,12.7 µM (active)
6,CC(C)c1ccc(S(=O)(=O)N2CCN(CC(=O)c3ccc(O)c(O)c3)CC2)cc1,14.6 µM (active)
7,CC1COCC(C)N1C1=C(Cl)C(=O)c2ccccc2C1=O (stereo not given),12.2 µM (active)
8,CCCn1nc([N+](=O)[O-])c(C(C#N)c2nc3ccccc3s2)c(Cl)c1=O (stereo not given),13.4 µM (active)
9,CCc1ccc(S(=O)(=O)/N=C2\C=C(NS(=O)(=O)c3ccccc3)C(=O)c3ccccc32)cc1,15.7 µM (active)
10,CCN(c1ccccc1)S(=O)(=O)c1cc(C(=O)O)ccc1C,17.7 µM (active)
11,CC1=C/C(=C\c2ccc(Br)o2)C(=O)O1,25.7 µM (active)
12,COc1ccc(S(=O)(=O)N2CCN(CC(=O)c3ccc(O)c(O)c3)CC2)cc1,12.5 µM (active)
13,CC1=NN(c2ccccc2)C(=O)C1/C=C1\NC(=S)NC1=O (stereo not given),28.8 µM (active)
14,CCN1/C(=C/c2ccc3cc(C)ccc3[n+]2CC)Sc2cc(C)c(C)cc21,19.3 µM (active) and 11.4 µM (active)
15,Cc1ccc(C)c(S(=O)(=O)/N=C2\C=C(NS(=O)(=O)c3ccccc3)C(=O)c3ccccc32)c1,11.3 µM (active)
16,N#C/C(=C/c1ccc(O)c(O)c1)C(=O)NCc1ccc(Cl)cc1,14.6 µM (active)
17,Cc1ccc2[nH]c(/C(C#N)=C/c3ccc(O)c(O)c3)nc2c1,22.9 µM (active)
18,O=S(=O)(O)c1cc(O)c(N=Nc2ccc(O)cc2O)c2ccccc12,12.8 µM (active)
19,O=C(/C=C/c1ccc(O)c(O)c1)c1ccccc1O,20.7 µM (active)
20,O=C(O)CCNc1ccc(NCCC(=O)O)c2c1C(=O)c1ccccc1C2=O,11.8 µM (active)
21,O=C(Cc1nnc(NC(=O)c2ccccc2)s1)N/N=C\c1ccc(O)c(O)c1,10.6 µM (active)
22,O=C(CN1CCN(S(=O)(=O)c2ccc(Cl)cc2)CC1)c1ccc(O)c(O)c1,14.7 µM (active)
23,O=C(COC(=O)c1ccccc1)Nc1ncc([N+](=O)[O-])s1,21.8 µM (active)
24,N=C1/C(=C/c2ccc(O)c(O)c2)C(=O)N=C2SC(CC(=O)N3CCCC3)=NN12,10.6 µM (active)
25,CSc1ccc(/C=N/Nc2cccc(C(=O)O)c2)cc1,12 µM (active)
26,CCS(=O)(=O)C1=NN2C(=N)/C(=C\c3ccc(SCc4ccco4)o3)C(=O)N=C2S1,18.7 µM (active)
27,Cc1ccc(-n2[nH]c(C)c(/C=N/Nc3ccc([N+](=O)[O-])cc3[N+](=O)[O-])c2=O)cc1C,13.4 µM (active)
28,O=[N+]([O-])c1ccc(N2CCCC2)cc1N1CCCC1,18.9 µM (active)

row,SMILES,AbsAC35
1,Nc1ccc(Nc2ccccc2)c(S(=O)(=O)O)c1,31.6 µM (active)
2,Cc1ccc(NC(=O)CCCCCC2NC(=O)NC2C)cc1 (stereo not given),13.9 µM (active)
3,O=C1N=C(Nc2ccccc2Cl)S/C1=C\c1cccc([N+](=O)[O-])c1O,17.4 µM (active)
4,O=[N+]([O-])c1ccccc1/C=C\C=N\N1CCN(c2ccccc2)CC1,17.5 µM (active)
5,CCn1nc([N+](=O)[O-])c(C(C#N)c2nc3cc(C(F)(F)F)ccc3s2)c(Cl)c1=O (stereo not given),22.2 µM (active)
6,CCN(CC)c1ccc(/C=C/c2ccc3ccc(OC)cc3[n+]2CC)cc1,11.4 µM (active)
7,CC(=O)c1ccc2c(c1)C1C=CCC1C(C(=O)O)N2 (stereo not given),13.9 µM (active)
8,Cc1cccc(C)c1N=Nc1c(C)cc(O)cc1C,20.6 µM (active)
9,COc1ccccc1-c1nnc2n1N=C(c1ccc(O)c(O)c1)CS2,18.5 µM (active)
10,COCC/N=c1\scc(-c2ccco2)n1/N=C/c1ccc(O)c(O)c1O,11.7 µM (active)
11,CN(C=[N+](C)C)c1cccc2c1C(=O)c1ccccc1C2=O,15.2 µM (active)
12,CCN(CC)c1ccc2c(-c3ccc(S(=O)(=O)O)cc3S(=O)(=O)[O-])c3ccc(=[N+](CC)CC)cc-3oc2c1,14.9 µM (active)
13,Cc1ccccc1NC1=C/C(=N\S(=O)(=O)c2ccc(C(=O)O)cc2)c2ccccc2C1=O,11.8 µM (active)
14,O=S(=O)(O)c1cc(Cl)cc(N=Nc2ccc(O)cc2O)c1O,14.5 µM (active)
15,CC(C)(C)c1ccc(S(=O)(=O)/N=C2\C=C(NS(=O)(=O)c3ccccc3)C(=O)c3ccccc32)cc1,13 µM (active)
16,O=C1/C(=C\c2cccc(O)c2O)SC(=S)N1Cc1ccccc1,14.9 µM (active)
17,Cc1ccc(S(=O)(=O)/N=C2\C=C(Nc3cccc(C(=O)O)c3)C(=O)c3ccccc32)c(C)c1,11.5 µM (active)
18,COc1cc(OC)c(OC)cc1CCC(C)NCCC(c1ccccc1)c1ccccc1 (stereo not given),11.1 µM (active)
19,Cc1[nH]c(O)nc1C(=O)CCCCC(=O)OCC(=O)Nc1ccccn1,11.4 µM (active)
20,CN(C)C=O.O=C(O)c1ccccc1NS(=O)(=O)c1ccc(N/N=C/c2ccc(O)c(O)c2)c([N+](=O)[O-])c1,10.8 µM (active)
21,CC1CCCC(C)N1/N=C/c1ccc(O)c(O)c1 (stereo not given),10.9 µM (active)
22,N#C/C(=C/c1ccc(O)c(O)c1)c1nc2ccccc2[nH]1,15 µM (active)
23,NCCc1c(-c2ccccc2)n(-c2ccccc2)c2ccccc12,18.5 µM (active)
24,O=C1NC(=O)/C(=C\c2ccc(O)cc2O)S1,18.9 µM (active)
25,CN(C)c1ccc(CNCCC(Cc2ccccc2)c2ccco2)cc1 (stereo not given),16.6 µM (active)
26,Cc1cc2c(=Cc3ccc(N(C)C)cc3)c3ccccc3n2[n+]1C,14.4 µM (active)
27,O=C(O)c1ccccc1N=N/C(=N/Nc1cc(S(=O)(=O)O)ccc1O)c1ccccc1,13.7 µM (active)
